# Where “and” joins values, the source holds several entries; their conditions need not be identical. Equal entries are not always repeated. The whole screen tested about 300,000 compounds, of which about 37,000 (12%) were called active. Cut-off read from the data, not from the text of the source: active = max response mostly above about 13% (no sharp cut-off); inactive = mostly below about 14%. This excerpt belongs to a sample that is enriched for actives.
# Assay: Cycloheximide Counterscreen for Small Molecule Inhibitors of Shiga Toxin; note: read at 38.3 µM for the half of the compounds with a filed dose; 0% is about no effect
# Conditions: cell reporter, cycloheximide protein synthesis inhibition counterscreen; hits give high values
row,Structure (SMILES),max response
1,C/C(CC(=O)Nc1cccc(C(F)(F)F)c1)=N\NC(=O)C(=O)NCC(C)C,-3.56% (inactive)
2,COc1ccc([N+](=O)[O-])cc1N(CC(O)CN(CC(C)C)CC(C)C)S(=O)(=O)c1ccc(C)cc1 (stereo not given),9.04% (inactive)
3,COc1cc(/C=N/NC(=O)c2cc(C)n(-c3ccc(F)cc3)c2C)cc(OC)c1O,18.9% (inactive)
4,Cc1ccc(S(=O)(=O)/N=S(\C)C(C)C)cc1 (stereo not given),-5.61% (inactive)
5,COc1ccc(-c2nc3cc([N+](=O)[O-])ccc3o2)cc1OC,24% (active)
6,COc1ccc(OCC(=O)N2CCN(C(=O)COc3ccccc3)CC2)cc1,-5.08% (inactive)
7,Cc1cc(OCc2cc(C(=O)NCc3cc(C(C)C)no3)no2)cc(C)c1Cl,72.4% (active)
8,Cc1ccc2[nH]c(=O)c(CN(CC3COCCO3)C(=O)Nc3ccccc3C)cc2c1 (stereo not given),-2.55% (inactive)
9,CCC1(CC)Cc2ccccc2-c2nc(CCl)[nH]c(=O)c21,-3.16% (inactive)
10,O=c1[nH]nc(CSCc2ccccc2Cl)[nH]1,-2.59% (inactive)
11,CCn1cc(/C=C(\NC(=O)c2ccc(C)cc2)C(=O)NCCN2CCOCC2)c2ccccc21,-1.13% (inactive)
12,Cc1cc(C)nc(Nc2ncn[nH]2)n1,-1.33% (inactive)
13,CN(C)/C=C(/C(=O)c1ccccc1)S(=O)(=O)c1ccc(Cl)cc1,9.87% (inactive)
14,CCOC(=O)c1csc(NC(=O)c2ccc(S(=O)(=O)N3CCCC3)cc2)n1,-1.54% (inactive)
15,CCOC(=O)N1CCN(Cc2nc3cc(NC(=O)CC)ccc3n2CC)CC1,-2.89% (inactive)
16,CCc1cc(=O)oc2c(C)c(OCC(=O)NCCN3CCOCC3)ccc12,1.6% (inactive)
17,Cn1nc(C(F)(F)F)c(C(=O)Nc2cccc(C(F)(F)F)c2)c1SCc1ccc(Cl)cc1,-3.55% (inactive)
18,O=C(NC(=S)Nc1ncccn1)c1ccccc1Br,14.4% (active)
19,CC(C)(C)NC(=O)CN(Cc1cccs1)C(=O)CNS(=O)(=O)c1ccccc1,15.6% (active)
20,CCOc1ccc(NC(=O)c2ccc(NC(=O)C3CCCO3)cc2)cc1 (stereo not given),14.7% (inactive)
21,CC(C)(C)NS(=O)(=O)c1ccc(NC(=O)NC2CCCCC2)cc1,9% (inactive)
22,COc1ccc(S(=O)(=O)N(CC(=O)NCc2ccco2)c2ccc(F)cc2)cc1,-2.34% (inactive)
23,O=C(CCC1CCCC1)N=C1SC2CS(=O)(=O)CC2N1Cc1ccccc1 (stereo not given),0.661% (inactive)

row,Structure (SMILES),max response
1,CCN(CC)S(=O)(=O)c1cc(C(=O)Nc2ccccn2)ccc1C,45.1% (active)
2,CCCn1c(NC(=O)C23CC4CC(CC(O)(C4)C2)C3)nc2ccccc21,-2.34% (inactive)
3,Cc1c(NS(=O)(=O)c2ccc(NC3CCCC3)c([N+](=O)[O-])c2)c(=O)n(-c2ccccc2)n1C,-1.22% (inactive)
4,Cc1c(C(C)(C)O)[nH]c2ccc(C#N)cc12,6.81% (inactive)
5,Oc1cccc(/C=N/Nc2ccc(Cl)nn2)c1O,43.2% (active)
6,Cc1ccc2nc3c(cc(C(=O)NCCc4ccccc4)c(=N)n3CC3CCCO3)c(=O)n2c1 (stereo not given),-3.51% (inactive)
7,CCc1cc(C(N)=O)c(NC(=O)c2ccc(OC)cc2)s1,19.3% (active)
8,CCN1CCN(CCNC(=O)c2ccc(/C=C3/Sc4ccccc4N(Cc4cccc(C)c4)C3=O)cc2)CC1,-11.9% (inactive)
9,COc1c(O)cc2oc(-c3ccc(O)c(O)c3)cc(=O)c2c1O,43% (active) and 45.2% (active)
10,O=C(Cn1cc(-c2nnnn2-c2ccc(Cl)cc2)c(=O)c2ccccc21)c1ccccc1,-5.16% (inactive)
11,C=CS(=O)c1sc(Cl)c(N2CCOCC2)c1[N+](=O)[O-] (stereo not given),-4.64% (inactive)
12,Cc1noc(C)c1-c1ccc2ncnc(NC(C)c3ccco3)c2c1 (stereo not given),14.8% (inactive)
13,COc1ccccc1-n1cnc2cc(C(=O)NCC3CCCO3)ccc21 (stereo not given),-2.15% (inactive)
14,C=C(C)CNC(=S)Nc1ccc(S(=O)(=O)Nc2cnc3ccccc3n2)cc1,-1.53% (inactive)
15,COc1cccc(CNCc2ccc3c(c2)OCO3)c1,7.15% (inactive)
16,O=C(Oc1ccc([N+](=O)[O-])cc1)c1ccc(Cl)c(S(=O)(=O)N2CCCCC2)c1,7.89% (inactive)
17,[O-][N+]12CCCCC1CCCC2CO (stereo not given),-2.81% (inactive)
18,COC(=O)c1cccc(N(C(=O)CNC(=O)c2cccs2)C(C(=O)NCC2CCCO2)c2ccc(OC)c(OC)c2)c1 (stereo not given),-3.34% (inactive)
19,CCCc1c(C(=O)O)cnn1-c1ccc(Cl)cc1,-0.801% (inactive)
20,CC(C)N(Cc1nc(-c2ccc3c(c2)OCO3)no1)CC1CCC(=O)N1 (stereo not given),1.08% (inactive)
21,Cc1ccc(CN2CCN(Cc3ccccc3-c3ccco3)CC2CCO)o1 (stereo not given),-2.94% (inactive)
22,CN(C(=O)C1CCN(c2ncnc3c2nc2n3CCCCC2)CC1)C1CCCCC1,-1.8% (inactive)
23,O=C(Nc1cc2ccccc2oc1=O)C1CCCCC1,34.2% (active)

row,Structure (SMILES),max response
1,COc1ccc(C(=O)NC2CCN(C(=O)Nc3ccc(F)cc3)CC2)cc1,-4.59% (inactive)
2,COc1cccc(C(=O)Nc2ccc(N3CCCC3)cc2)c1,30.8% (active)
3,O=C(Nc1ccc(Cl)cc1)C1c2cccc[n+]2CC(=O)N1Cc1ccc2c(c1)OCO2 (stereo not given),17.1% (inactive)
4,CCN(CC)C(=O)CSC(Nc1cccc(F)c1)=C(C#N)C#N,-0.453% (inactive)
5,O=C(CCc1nnc(CCCCc2ccccc2)o1)NC(c1cccnc1)C(F)(F)F (stereo not given),-3.39% (inactive)
6,O=C(Nc1ccc(-n2ccnc2P(=O)(O)c2ccccc2)cc1)c1ccccc1Br,2.05% (inactive)
7,CCOc1ccc(C(C)=O)cc1COC(=O)c1cnc(Cl)c(Cl)c1,-0.208% (inactive)
8,COc1ccc2oc(=N)c(C(=O)Nc3ccc(Br)cc3)cc2c1,-2.54% (inactive)
9,C=C1CCN(C(CC(C)C)C(=O)NCc2cc(OC)c(OC)c(OC)c2)S(=O)(=O)c2ccccc21 (stereo not given),-2.25% (inactive)
10,Cn1nc(C(F)(F)F)cc1C(=O)O,-2.03% (inactive)
11,CC1=Nn2c(nnc2-c2ccccc2)SC1,1.95% (inactive)
12,CC1CCCCN1CCCNc1ccc(C(CC(N)=O)NC(=O)c2ccccc2)cc1[N+](=O)[O-] (stereo not given),-1.02% (inactive)
13,CCOC(=O)CNC(=O)/C(=C\c1ccc(F)cc1)NC(=O)c1ccccc1,-0.456% (inactive)
14,CCc1ccccc1NC(=O)c1cc(-c2ccc3c(c2)OCO3)on1,4.1% (inactive)
15,CC(=O)Nc1ccc(S(=O)(=O)NNC(=O)CCc2ccccc2)cc1,17.5% (inactive)
16,CC(NCCc1ccc(S(N)(=O)=O)cc1)C(=O)NCc1ccccc1 (stereo not given),2.64% (inactive)
17,Cc1cc(C)nc(Nc2n[nH]c(-c3ccccc3N)n2)n1,52% (active)
18,O=C(NCC1CCCO1)c1ccc2ccccc2n1 (stereo not given),29.9% (active)
19,COc1ccc(CCNC(=O)c2ccccc2-c2ccccc2C(=O)O)cc1OC,-3.5% (inactive)
20,O=C(Cc1ccc(F)cc1)NC1CCCC1,5.3% (inactive)
21,Cc1nc2ccccc2c(=O)n1NC(=O)c1ccc(Cl)c([N+](=O)[O-])c1,-5.07% (inactive)
22,COC(=O)COc1ccc2c(c1C)O/C(=C\c1ccco1)C2=O,8.5% (inactive)
23,COc1ccc(N(C(=O)c2cccnc2)S(=O)(=O)c2ccc(OC)c(OC)c2)cc1,1.15% (inactive)

row,Structure (SMILES),max response
1,O=C(CSc1ncnc2c1oc1ccccc12)NC1CCCC1,13.3% (active)
2,COc1cc(Cl)c(C)cc1NC(=O)COC(=O)c1cc(SC)ccc1Cl,-1.86% (inactive)
3,CCSc1nc(O)c(C(c2cccc(OC)c2)c2c(O)nc(SCC)[nH]c2=O)c(=O)[nH]1,4% (inactive)
4,COc1ccc(/C=C/C(=O)OCC(=O)Nc2cccc(Oc3ccccc3)c2)c(OC)c1,-2% (inactive)
5,Cc1nonc1NC(=O)c1ccccc1Br,6.09% (inactive)
6,CC(=O)N1c2ccc(S(=O)(=O)N(C)CC(=O)N(C)Cc3ccccc3)cc2CC1C (stereo not given),-2.22% (inactive)
7,Cc1no[n+]([O-])c1COc1ccccc1/C=C1\NC(=S)NC1=O,5.18% (inactive)
8,Cc1cccc(C(=O)Nc2ccc(CC(=O)O)cc2)c1,-5.6% (inactive)
9,CC(=O)Oc1ccc(-c2cccc(C(=O)N3CCCCC3)c2)cc1,12.6% (active)
10,CCCN(CCC)C(=O)C1c2ccccc2Oc2ccccc21,3.35% (inactive)
11,COc1ccc(Cl)cc1NC(=O)CCS(=O)(=O)c1ccc(Br)cc1,-3.81% (inactive)
12,Cc1ccc(C)c(-n2c(SCC(=O)O)nc3sc4c(c3c2=O)CCCC4)c1,-4.29% (inactive)
13,CC(C)(C)C1CCC(=NNC(=O)c2cc(-c3ccccc3)n[nH]2)CC1 (stereo not given),5.64% (inactive)
14,COC1=C/C(=C/c2c(N)n3nc(CC(=O)N4CCOCC4)sc3nc2=O)C=CC1=O,21.2% (inactive)
15,CCOC(=O)c1cc2cc3ccccc3cc2oc1=O,21.6% (active)
16,NC(=O)C(Cc1ccccc1)NC(=O)C12CC3CC(CC(C3)C1)C2 (stereo not given),0.275% (inactive)
17,COc1cc(SC)ccc1C(=O)N(Cc1ccccc1)c1ccccc1,-0.326% (inactive)
18,CCOc1ccc2nc(NC(=O)CSc3nc4c(c(=O)n(C)c(=O)n4C)n3CC)sc2c1,-6.89% (inactive)
19,O=C(O)CS/C(=C\c1ccc(F)cc1)c1nc2ccccc2s1,37.2% (active)
20,O=C(c1cc(-c2ccc(F)cc2)on1)N1CCN(c2ccc(F)cc2)CC1,-2.49% (inactive)
21,O=S(=O)(c1ccc(Br)cc1)c1nc(-c2ccccc2)oc1N1CCOCC1,4.42% (inactive)
